Data on 15 molecules can be found in PubChem BioAssay (Tox21).

Assay [1] is described as follows: Caspase-3/7 induction in HepG2 cells by small molecules, qHTS assay (AID 1346978). Note: nearly all actives have a fitted effect of over 15% in size. In outline: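 Caspase-3/7 induction was measured by Caspase-Glo 3/7 luminescence (30 min, room temperature) after a 17 hr compound exposure of wild-type HepG2 cells seeded at 2,000 per well and pre-incubated 5 hr.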
On the technique in general: Quantitative high-throughput screening tests each substance at several concentrations.

A short description of assay [2]: Caspase-3/7 induction in CHO-K1 cells by small molecules, qHTS cell viability counter screen (AID 1346979). Note: nearly all actives have a fitted effect of over 35% in size. Note: potency is the fitted concentration of half-maximal effect. In outline: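 Wild-type CHO-K1 cells (1,500/well) treated with compound after 5 h plating; after 16 h at 37C, viability read as CellTiter-Fluor fluorescence following 1 h reagent incubation, in the same wells as the caspase read.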
Assay [3] in a line: Caspase-3/7 induction in CHO-K1 cells by small molecules, qHTS assay (AID 1346980). Note: nearly all actives have a fitted effect of over 15% in size. In outline:
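Luminescent Caspase-Glo 3/7 read (30min, room temperature) quantified apoptosis induction. Cells were wild-type CHO-K1, treated with compound for 17hr at 37 C and 5% CO2.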

A short description of assay [4]: Caspase-3/7 induction in HepG2 cells by small molecules, qHTS cell viability counter screen (AID 1346981). Note: nearly all actives have a fitted effect of over 30% in size. Note: potency is the fitted concentration of half-maximal effect. An outline of the steps:
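Viability determined by CellTiter-Fluor fluorescence in HepG2 wells also used for the luminescent Caspase-Glo 3/7 read. Compounds were present for 16 hr at 37 C, 5% CO2 before reagent addition.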

Assay [5] concerns the target Nuclear receptor subfamily 1 group I member 2 (Homo sapiens) (UniProt O75469). In words: Human pregnane X receptor (PXR) small molecule agonists, qHTS assay (AID 1346982). Note: nearly all actives have a fitted effect of over 35% in size. Note: potency is the fitted concentration of half-maximal effect. An outline of the steps: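 Compound-induced hPXR transactivation of a CYP3A4 luciferase reporter was scored in HepG2 PXR-Luc cells over 24 hr at 37 C, 5% CO2, by luminescence.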
The target is the same in assay [6]. As to the kind of experiment: CYP3A4 induction through human pregnane X receptor (PXR) by small molecules, qHTS assay (AID 1346984). Note: nearly all actives have a fitted effect of over 40% in size. In outline: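 Readings come from a luciferase reporter: DPX-2 cells, which are HepG2 cotransfected with PXR and a CYP3A4-promoter construct, were exposed to test compounds for 24 h at 37C before One-Glo detection.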
For assay [7] the target is unchanged. In words: Human pregnane X receptor (PXR) activation by small molecules, qHTS assay (AID 1346985). Note: nearly all actives have a fitted effect of over 40% in size. In outline: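 DPX-2 cells (HepG2 co-transfected with a PXR response element and a CYP3A4-promoter luciferase construct) were seeded at 2,000 per well, rested 5 hr at 37C, then exposed to DMSO-dissolved compounds for 24 hr. Activation was read as luciferase luminescence.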

Assay [8] has as its target Cytochrome P450 2D6 (Homo sapiens) (UniProt P10635). As to the kind of experiment: Cytochrome P450 Family 2 Subfamily D Member 6 (CYP2D6) small molecule antagonists: luciferase reporter qHTS assay (AID 1671196). Note: nearly all actives have a fitted effect of over 50% in size. Note: potency is the fitted concentration of half-maximal effect. An outline of the steps: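 Each well received CYP2D6 with its proluciferin substrate and chemical, sat 10 min, then got NADPH regeneration solution for 1 h at room temperature. Luminescence in RLU served as the activity measure.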
In general terms: Reporter assays use an easily measured gene product as a stand-in for the process of interest.

In assay [9] the target is Cytochrome P450 2C19 (Homo sapiens) (UniProt P33261). In words: Cytochrome P450 Family 2 Subfamily C Member 19 (CYP2C19) small molecule antagonists: luciferase reporter qHTS assay (AID 1671197). Note: nearly all actives have a fitted effect of over 65% in size. Note: potency is the fitted concentration of half-maximal effect. In outline:
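Relative luminescence units recorded 20 min after the detection reagent stopped a 1 h, 37C CYP2C19 reaction on proluciferin substrate, which was started by NADPH regeneration following 10 min room-temperature compound preincubation; ketoconazole positive control.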

The target of assay [10] is Cytochrome P450 2C9 (Homo sapiens) (UniProt P11712). In words: Cytochrome P450 Family 2 Subfamily C Member 9 (CYP2C9) small molecule antagonists: luciferase reporter qHTS assay (AID 1671198). Note: nearly all actives have a fitted effect of over 50% in size. Note: potency is the fitted concentration of half-maximal effect. In outline:
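Enzyme-substrate mix preincubated with compound 10 min at room temperature; reaction started with NADPH regeneration solution, 1 h 37C. Luminescent luciferin product read after 20 min detection reagent.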

Assay [11] deals with Cytochrome P450 1A2 (Homo sapiens) (UniProt P05177). In words: Cytochrome P450 Family 1 Subfamily A Member 2 (CYP1A2) small molecule antagonists: luciferase reporter qHTS assay (AID 1671199). Note: nearly all actives have a fitted effect of over 50% in size. Note: potency is the fitted concentration of half-maximal effect. An outline of the steps:
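Enzymatic CYP1A2 assay, human, luminescent: 10 min compound–enzyme–substrate preincubation, 1 h NADPH-dependent turnover, 20 min detection step, room temperature throughout. Reduced light indicates lower CYP1A2 activity.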

In assay [12] the target is Voltage-gated inwardly rectifying potassium channel KCNH2 (Homo sapiens) (UniProt Q12809). As to the kind of experiment: Human Ether-a-go-go-Related Gene (hERG) channel small molecule antagonists: fluorescence cell-based qHTS assay (AID 1671200).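 Note: hERG-expressing U2OS cells given a thallium stimulus after FluxOR II dye loading; series mostly up to about 77 µM; nearly all actives have a fitted effect of over 50% in size.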 In outline: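 hERG-U2OS cells plated overnight at 37 C, loaded with FluxOR II dye 1 h at RT in dark; after 10 min, thallium stimulus added. Fluorescence (480/540 nm) read kinetically for 2 min at 1 s intervals.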
In general terms: hERG is a cardiac potassium channel; its block is linked to QT prolongation.

The target in assay [13] is Cytochrome P450 3A4 (Homo sapiens) (UniProt P08684). In words: Cytochrome P450 Family 3 Subfamily A Member 4 (CYP3A4) small molecule antagonists: luciferase reporter qHTS assay (AID 1671201). Note: nearly all actives have a fitted effect of over 50% in size. Note: potency is the fitted concentration of half-maximal effect. In outline: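 P450-Glo CYP3A4 luminescent assay: compounds preincubated 10 min at room temperature with enzyme and proluciferin substrate, NADPH regeneration added, 1 h room-temperature reaction, stopped with luciferin detection reagent; luminescence read after 20 min. Ketoconazole positive control.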

SMILES strings stand for the structures. Values joined by “and” are separate entries in the source; they are usually repeats but may differ in a detail not shown here. Equal entries are not always repeated. Results filed as inconclusive are left out. The source holds several records for some structures; these can differ, active in one and inactive in another. Active and inactive are the calls of the source. Calls come from the whole dose curve; as a rule, active = well fitted curve in the direction sought with a large enough effect in the repeat runs; inconclusive = weak or mixed curves; inactive = no such curve, though single readings can be large; an effect the other way counts as inactive or inconclusive.

Cytochrome P450 2C19 (Homo sapiens), sequence (P33261 whole entry, looked up): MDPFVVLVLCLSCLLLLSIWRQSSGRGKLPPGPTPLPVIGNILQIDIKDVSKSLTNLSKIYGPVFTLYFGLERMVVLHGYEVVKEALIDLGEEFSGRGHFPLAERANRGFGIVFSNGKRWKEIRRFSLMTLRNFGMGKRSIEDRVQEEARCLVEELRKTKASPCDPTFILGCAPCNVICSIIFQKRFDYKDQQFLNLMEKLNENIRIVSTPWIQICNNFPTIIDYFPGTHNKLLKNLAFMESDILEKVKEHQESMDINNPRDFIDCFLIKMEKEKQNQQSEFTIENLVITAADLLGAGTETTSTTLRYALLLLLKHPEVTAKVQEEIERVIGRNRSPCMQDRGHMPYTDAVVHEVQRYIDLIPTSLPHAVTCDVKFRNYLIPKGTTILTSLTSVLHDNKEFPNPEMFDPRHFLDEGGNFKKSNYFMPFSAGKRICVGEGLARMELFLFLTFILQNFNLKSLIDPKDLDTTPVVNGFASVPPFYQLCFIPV
Cytochrome P450 2D6 (Homo sapiens), sequence (P10635 whole entry, looked up): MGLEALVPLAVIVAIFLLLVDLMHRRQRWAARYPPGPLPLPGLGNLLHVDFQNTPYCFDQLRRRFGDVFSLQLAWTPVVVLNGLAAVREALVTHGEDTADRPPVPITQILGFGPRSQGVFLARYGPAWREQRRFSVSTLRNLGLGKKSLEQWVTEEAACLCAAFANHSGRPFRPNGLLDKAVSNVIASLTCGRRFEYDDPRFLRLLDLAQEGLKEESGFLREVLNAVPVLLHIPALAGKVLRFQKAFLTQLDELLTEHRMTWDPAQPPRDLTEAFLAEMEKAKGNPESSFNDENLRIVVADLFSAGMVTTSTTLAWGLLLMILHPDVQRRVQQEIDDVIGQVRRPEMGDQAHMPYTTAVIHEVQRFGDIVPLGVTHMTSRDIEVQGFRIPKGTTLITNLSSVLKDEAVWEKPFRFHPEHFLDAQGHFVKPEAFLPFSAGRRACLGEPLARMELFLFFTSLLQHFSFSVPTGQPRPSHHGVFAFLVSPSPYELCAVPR
Cytochrome P450 3A4 (Homo sapiens), sequence (P08684 whole entry, looked up): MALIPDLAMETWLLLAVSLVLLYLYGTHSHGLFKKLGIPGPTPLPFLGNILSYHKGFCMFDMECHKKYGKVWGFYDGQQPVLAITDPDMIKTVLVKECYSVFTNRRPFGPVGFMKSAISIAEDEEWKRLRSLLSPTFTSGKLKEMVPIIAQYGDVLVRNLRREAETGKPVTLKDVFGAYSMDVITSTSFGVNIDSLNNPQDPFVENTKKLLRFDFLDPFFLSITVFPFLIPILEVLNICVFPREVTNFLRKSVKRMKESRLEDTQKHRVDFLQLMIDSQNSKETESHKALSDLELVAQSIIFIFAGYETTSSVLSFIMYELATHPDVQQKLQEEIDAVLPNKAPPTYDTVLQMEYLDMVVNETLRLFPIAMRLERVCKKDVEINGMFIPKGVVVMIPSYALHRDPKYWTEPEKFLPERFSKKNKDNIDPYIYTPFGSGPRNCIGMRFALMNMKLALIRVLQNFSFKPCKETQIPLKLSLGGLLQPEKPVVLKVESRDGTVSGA
Nuclear receptor subfamily 1 group I member 2 (Homo sapiens), sequence (O75469 whole entry, looked up): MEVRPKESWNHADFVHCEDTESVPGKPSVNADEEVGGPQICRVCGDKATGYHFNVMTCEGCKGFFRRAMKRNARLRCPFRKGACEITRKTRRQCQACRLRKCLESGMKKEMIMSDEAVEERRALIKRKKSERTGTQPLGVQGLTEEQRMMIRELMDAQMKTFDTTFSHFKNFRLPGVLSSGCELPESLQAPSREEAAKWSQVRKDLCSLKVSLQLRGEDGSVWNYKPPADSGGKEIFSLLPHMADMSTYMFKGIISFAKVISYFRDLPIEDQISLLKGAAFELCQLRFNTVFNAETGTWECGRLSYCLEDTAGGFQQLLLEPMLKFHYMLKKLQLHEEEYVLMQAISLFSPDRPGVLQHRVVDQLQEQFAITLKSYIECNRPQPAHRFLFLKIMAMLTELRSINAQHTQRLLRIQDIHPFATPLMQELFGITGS
Cytochrome P450 1A2 (Homo sapiens), sequence (P05177 whole entry, looked up): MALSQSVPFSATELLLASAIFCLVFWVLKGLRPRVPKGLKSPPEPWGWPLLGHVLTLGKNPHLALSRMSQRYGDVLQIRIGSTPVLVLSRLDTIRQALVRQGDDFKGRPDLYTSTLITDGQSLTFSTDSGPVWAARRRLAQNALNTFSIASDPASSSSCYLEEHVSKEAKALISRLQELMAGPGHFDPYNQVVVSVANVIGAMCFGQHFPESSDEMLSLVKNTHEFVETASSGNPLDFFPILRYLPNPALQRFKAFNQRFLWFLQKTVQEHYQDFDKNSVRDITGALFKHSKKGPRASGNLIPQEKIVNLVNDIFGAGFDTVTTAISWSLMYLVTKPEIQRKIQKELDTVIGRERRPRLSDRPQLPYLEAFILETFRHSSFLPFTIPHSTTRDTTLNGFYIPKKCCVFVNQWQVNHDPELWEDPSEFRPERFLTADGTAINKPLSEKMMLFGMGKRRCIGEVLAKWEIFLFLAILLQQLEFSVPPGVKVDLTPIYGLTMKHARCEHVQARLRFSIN
Cytochrome P450 2C9 (Homo sapiens), sequence (P11712 whole entry, looked up): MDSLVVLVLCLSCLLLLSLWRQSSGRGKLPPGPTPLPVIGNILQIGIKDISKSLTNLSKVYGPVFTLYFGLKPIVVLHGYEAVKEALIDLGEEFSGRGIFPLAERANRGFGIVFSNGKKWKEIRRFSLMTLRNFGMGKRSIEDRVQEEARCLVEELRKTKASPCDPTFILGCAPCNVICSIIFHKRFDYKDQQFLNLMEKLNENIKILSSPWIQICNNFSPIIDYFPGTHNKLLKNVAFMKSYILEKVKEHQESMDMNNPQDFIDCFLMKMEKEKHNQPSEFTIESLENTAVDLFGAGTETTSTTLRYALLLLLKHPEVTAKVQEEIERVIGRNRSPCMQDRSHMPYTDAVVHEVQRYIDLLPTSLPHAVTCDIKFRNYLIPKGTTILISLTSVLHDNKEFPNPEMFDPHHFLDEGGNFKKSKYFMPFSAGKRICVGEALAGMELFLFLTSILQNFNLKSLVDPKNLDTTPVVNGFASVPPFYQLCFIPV
Voltage-gated inwardly rectifying potassium channel KCNH2 (Homo sapiens), sequence (Q12809 whole entry, looked up): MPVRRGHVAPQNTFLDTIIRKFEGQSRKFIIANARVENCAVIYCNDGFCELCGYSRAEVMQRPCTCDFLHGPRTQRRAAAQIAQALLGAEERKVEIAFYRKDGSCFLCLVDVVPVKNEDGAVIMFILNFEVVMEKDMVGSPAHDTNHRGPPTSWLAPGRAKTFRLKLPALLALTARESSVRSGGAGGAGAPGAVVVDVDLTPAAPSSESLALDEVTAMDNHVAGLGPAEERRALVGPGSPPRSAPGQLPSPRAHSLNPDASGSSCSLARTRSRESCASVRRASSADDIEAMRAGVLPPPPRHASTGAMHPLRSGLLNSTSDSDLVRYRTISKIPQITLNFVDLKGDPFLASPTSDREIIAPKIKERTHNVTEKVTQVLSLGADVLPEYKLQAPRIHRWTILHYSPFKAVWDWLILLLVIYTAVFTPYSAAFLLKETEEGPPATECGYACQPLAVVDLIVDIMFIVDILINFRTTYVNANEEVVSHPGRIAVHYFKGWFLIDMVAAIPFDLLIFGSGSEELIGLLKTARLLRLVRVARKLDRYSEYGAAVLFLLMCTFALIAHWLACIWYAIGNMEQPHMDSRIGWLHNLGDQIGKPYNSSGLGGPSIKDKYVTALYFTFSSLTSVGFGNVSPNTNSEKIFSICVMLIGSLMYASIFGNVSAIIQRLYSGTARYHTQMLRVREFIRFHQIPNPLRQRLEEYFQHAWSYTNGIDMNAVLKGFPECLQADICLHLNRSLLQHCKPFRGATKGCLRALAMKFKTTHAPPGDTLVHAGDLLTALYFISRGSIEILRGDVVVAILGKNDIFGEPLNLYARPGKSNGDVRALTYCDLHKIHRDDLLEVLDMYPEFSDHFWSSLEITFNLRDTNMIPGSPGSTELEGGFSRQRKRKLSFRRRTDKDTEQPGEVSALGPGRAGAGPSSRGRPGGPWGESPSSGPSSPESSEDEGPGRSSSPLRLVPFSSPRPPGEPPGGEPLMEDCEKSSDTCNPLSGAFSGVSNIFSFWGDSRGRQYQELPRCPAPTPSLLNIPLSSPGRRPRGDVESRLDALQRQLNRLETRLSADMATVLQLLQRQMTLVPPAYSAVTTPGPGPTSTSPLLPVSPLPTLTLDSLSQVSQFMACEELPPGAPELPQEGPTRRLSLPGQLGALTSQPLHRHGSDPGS

Consider `CC(=O)Oc1ccccc1C(=O)Nc1ncc([N+](=O)[O-])s1`, for which the Potency result in assay [1], in [3], in assay [6], in [7] and in assay [12] was “inactive” throughout. Besides, the Potency in assay [2] is 12.4 µM (active) and 18.8 µM (active); in assay [4] it was 15.7 µM (active) and 21.1 µM (active); in assay [5] it was 11.1 µM (active) and 2.11 µM (active); in assay [8], 7.25 µM (active) and 7.76 µM (active); in [9], 3.63 µM (active) and 2.45 µM (active); in assay [10] it was 4.57 µM (active) and 2.75 µM (active). In addition, the Potency in assay [11] was 6.46 µM (active) and 7.76 µM (active).
As for `C[C@]12CCC(=O)C=C1CC[C@@H]1[C@@H]2C(=O)C[C@@]2(C)[C@H]1CC[C@]2(O)C(=O)CO`, the Potency result in [1], in assay [2], in [3], in assay [4], in assay [5] and in assay [6] was “inactive” in each case. The Potency entry in assay [7], in [8], in assay [10], in assay [11], in assay [12] and in assay [13] was “inactive” in each case. Moreover, the Potency in assay [9] was 25.2 µM (active).
Consider `O=C(O)c1ccccc1Nc1cccc(C(F)(F)F)c1`, for which the Potency entry in assay [1], in assay [2], in assay [3], in assay [4], in assay [8] and in assay [9] was “inactive” throughout. The Potency result in assay [12] and in assay [13] was “inactive” throughout. Besides, the Potency in assay [5] is 30.6 µM (active) and inactive; in assay [10] it was 63.3 µM (active); in [11], 35.6 µM (active).
Consider `Nc1ccc(Cl)cc1Cl`, for which the Potency result in assay [1], in assay [2], in assay [3], in assay [4], in assay [5] and in assay [8] was “inactive” each time. Also, the Potency entry in assay [9], in assay [10] and in [12] was “inactive” in each case. The Potency in assay [11] is 31.4 µM (active) and 39.9 µM (active).
For `Nc1ncnc2nc[nH]c12`, the Potency entry in assay [1], in [2], in assay [3], in [4], in assay [6] and in assay [7] was “inactive” in each case. In addition, the Potency entry in [8], in [9], in assay [10], in assay [11], in assay [12] and in assay [13] was “inactive” each time. Also, in [5], the Potency was 27.3 µM (active) and inactive.
With `CCCC(=O)O`, the Potency result in assay [1], in assay [2], in assay [3], in assay [4], in [5] and in assay [6] was “inactive” in each case. Moreover, the Potency entry in [7], in assay [8], in [10], in assay [11], in assay [12] and in assay [13] was “inactive” each time.
For `O=CCc1ccccc1`, the Potency entry in [1], in assay [2], in assay [3], in assay [4], in [5] and in assay [8] was “inactive” each time. Further, the Potency entry in [12] and in assay [13] was “inactive” each time. Further, the Potency in assay [9] was 19.9 µM (active) and 5.64 µM (active); in [10], 25 µM (active) and 5.03 µM (active); in assay [11], 39.9 µM (active).
Turning to `O=C(/C=C/c1ccccc1)OCc1ccccc1`, the Potency result in assay [1], in assay [2], in assay [3], in [4], in assay [5] and in [7] was “inactive” in each case. The Potency result in [8] and in assay [13] was “inactive” each time. Besides, the Potency in [9] was 17.8 µM (active) and 9.77 µM (active); in assay [10], 17.8 µM (active) and 13.8 µM (active); in assay [11], 11.2 µM (active) and 6.92 µM (active).
Consider `NC=O`, for which the Potency entry in [1], in [2], in assay [3], in assay [4], in assay [5] and in assay [8] was “inactive” each time. Also, the Potency result in [9], in assay [10], in assay [11], in assay [12] and in assay [13] was “inactive” each time.
Take `c1ccc(Nc2ccccc2)cc1`: the Potency entry in assay [1], in [2], in assay [3], in assay [4], in [8] and in [12] was “inactive” in each case. Besides, the Potency in assay [5] was 61.1 µM (active) and inactive; in [9], 4.48 µM (active) and 22.4 µM (active); in [10], 35.6 µM (active) and 39.9 µM (active); in assay [11], 35.6 µM (active); in assay [13] it was 3.17 µM (active) and inactive.
As to `OCCO`, the Potency result in assay [1], in assay [2], in [3], in assay [4], in assay [5] and in [9] was “inactive” in each case. Besides, the Potency entry in [10], in assay [11], in [12] and in [13] was “inactive” each time. Further, the Potency in [8] is 34.6 µM (active) and inactive.
For `CC(C(=O)O)c1cccc(C(=O)c2ccccc2)c1` (centres undefined), the Potency entry in [1], in [2], in assay [3], in assay [4], in assay [8] and in [12] was “inactive” each time. Moreover, in assay [13], the Potency entry is “inactive”. Also, the Potency was 39.9 µM (active) in [9]; 31.7 µM (active) and 30.9 µM (active) in assay [10]; “inactive and 24.5 µM (active)” in assay [11].
For the molecule `Oc1ccc(O)cc1`, the Potency entry in assay [1], in assay [3], in assay [4], in assay [8], in assay [9] and in assay [11] was “inactive” in each case. Further, the Potency result in [12] and in [13] was “inactive” in each case. Moreover, the Potency in assay [2] is 43 µM (active) and 68.6 µM (active); in assay [5], 54.2 µM (active) and inactive.
As to `O=c1oc(=O)c2cc3c(=O)oc(=O)c3cc12`, the Potency result in [1], in assay [2], in assay [3], in assay [4], in [8] and in assay [10] was “inactive” throughout. Moreover, the Potency result in [11] and in [12] was “inactive” each time.
In the case of `Cn1cnc([N+](=O)[O-])c1Sc1ncnc2nc[nH]c12`, the Potency entry in assay [1], in [3], in assay [5], in assay [10], in assay [11] and in [12] was “inactive” in each case. In addition, the Potency entry in assay [13] was “inactive”. Further, the Potency in assay [2] was 51.1 µM (active); in assay [4], 48.2 µM (active); in assay [8] it was 44.5 µM (active) and inactive.
